Bioassay records as filed in PubChem.
Only some compounds are listed: those with a hit (about 13% of all), similar ones and a draw of the others.
Shiga toxin inh: A qHTS for Small Molecule Inhibitors of Shiga Toxin. Vero cells, Shiga toxin protein synthesis inhibition reporter. hit rate 9.2% among 290,000. inhibition, % at 38.7 µM; in the data active means inhibition mostly above about 28%, no sharp cut-off; inactive means mostly below about 43%; further: 0% is about no effect
LASV entry inh: qHTS for Inhibitors of binding or entry into cells for Lassa Virus. Potency, µM (highest dose often 37.9 µM), inactives show at the top dose activity change, negative = inhibition, usual class: inhibitors. Lassa virus pseudotype entry inhibition, cell reporter. hit rate 1.2% among 300,000; calls by dose curve; tested in HEK293 cells; further: potency means the concentration at half of the fitted maximal effect; on the % scale 0 is the no-effect control and ±100 the full control effect; nearly all actives have a fitted effect of over 50% in size
FMDV inh: High Throughput Screening for Foot and Mouth Disease Virus Antivirals; FMDV antiviral cell-based qHTS; Potency, µM (titrated, usually from 57.9 µM), inactives show top-dose activity change, negative = inhibition, actives largely listed as inhibitors; hit rate 1.2% among 410,000; calls by dose curve; tested in HEK293T cells; further: read-out not given here; potency means the concentration at half of the fitted maximal effect; on the % scale 0 is the no-effect control and ±100 the full control effect; nearly all actives have a fitted effect of over 45% in size
Marburg entry inh: qHTS for inhibitors of binding or entry into cells for Marburg Virus; Marburg virus pseudotyped entry inhibition, cell reporter; Potency, µM (top dose mostly 37.8 µM), without a hit: at the top dose activity change, negative = inhibition, usual class: inhibitors; hit rate 1.8% among 300,000; calls by dose curve; tested in HEK293 cells; further: potency means the concentration at half of the fitted maximal effect; on the % scale 0 is the no-effect control and ±100 the full control effect
HCV inh: qHTS Assay for Inhibitors of Hepatitis C Virus (HCV). hit rate 3.4% among 340,000. Potency, µM (series often up to 41.8 µM), without a hit: at the top dose activity change, negative = inhibition, hits mostly inhibitors. Huh7.5.1 HCVcc-Cre infection, luciferase reporter, 44 h. AID 651820, 2012; active means well fitted inhibition curve with a large enough effect; inconclusive means small, poorly fitted or top-dose-only effect, or another doubt; inactive means no such curve, though single readings can be large or run the other way; further: potency means the concentration at half of the fitted maximal effect; on the % scale 0 is the no-effect control and ±100 the full control effect
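Whole-lifecycle infectious HCVcc-Cre system; cells 1,000/well, compound then virus (~0.5 moi) added 4 h after plating, 44 h culture. Luciferase read 15 sec following 15 min substrate incubation, room temp.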
Cycloheximide cs: Cycloheximide Counterscreen for Small Molecule Inhibitors of Shiga Toxin. hit rate 12% among 300,000. AID 2314, 2010. cell reporter, cycloheximide protein synthesis inhibition counterscreen. max response, %; in the data active means max response mostly above about 13%, no sharp cut-off; inactive means mostly below about 14%; further: read at 38.3 µM for the half of the compounds with a filed dose; 0% is about no effect
Active calls of the source: *; [ ] = remark or other dose.

How did O=C(c1cc2sccc2n1Cc1ccccc1)N1CCCc2ccccc21 do in these assays?
Shiga toxin inh: 135*; LASV entry inh: -1%; FMDV inh: -9%; Marburg entry inh: inconclusive; HCV inh: inconclusive; Cycloheximide cs: 41*

Results for C=CCOc1ccc(/C=C2\SC(=S)N(C(C(=O)O)c3ccccc3)C2=O)cc1 (stereo not drawn) ?
Shiga toxin inh: 10; LASV entry inh: -18%; FMDV inh: 0%; Marburg entry inh: inconclusive; HCV inh: -19%; Cycloheximide cs: -2

What do the screens show for `CCOC(=O)c1c(C)[nH]c(C)c1S(=O)(=O)N1CCC(C(=O)Nc2ccc(C)c(N(C)C)c2)CC1`?
LASV entry inh: -2%[46.1 µM]; FMDV inh: -25%

What do the screens show for `CN(C)c1ccc2c(c1)OC(N)=C(C#N)C2c1cccc(F)c1` (stereo not drawn)?
Shiga toxin inh: -5; LASV entry inh: inconclusive; FMDV inh: inconclusive; Marburg entry inh: 2.1µM*; HCV inh: inconclusive; Cycloheximide cs: -4

Results for O=C(Nc1ccc(Cl)c(Cl)c1)Nc1ccccc1C(=O)O ?
Shiga toxin inh: 41; LASV entry inh: 3.5µM*; FMDV inh: -70%; Marburg entry inh: inconclusive; HCV inh: -9%; Cycloheximide cs: 30*

How did COC(=O)N/N=C(\C)c1cccc(C(F)(F)F)c1 do in these assays?
Shiga toxin inh: 34; LASV entry inh: 9%; FMDV inh: 18%; Marburg entry inh: -1%[46.1 µM]; HCV inh: -2%; Cycloheximide cs: 29*

Results for COc1ccc(/C=N\NC(=O)c2ccccc2)cc1COc1ccccc1 ?
Shiga toxin inh: 45*; LASV entry inh: inconclusive; FMDV inh: -8%; Marburg entry inh: -30%; HCV inh: -15%; Cycloheximide cs: 25*

What do the screens show for `COc1cc(C(=O)NC2CCN(C)CC2)ccc1Nc1ncc2c(n1)N(Cc1ccccc1)CCC(=O)N2C`?
FMDV inh: 30%; HCV inh: 29%[8.37 µM]

How did Fc1ccc(-c2cnc(-c3cccs3)o2)cc1 do in these assays?
Shiga toxin inh: 134*; LASV entry inh: -2%; FMDV inh: 62%; Marburg entry inh: 11%; HCV inh: -9%; Cycloheximide cs: 42*

What do the screens show for `Cn1c(=O)cc(Nc2ccc(Cl)cc2)[nH]c1=O`?
Shiga toxin inh: -7; LASV entry inh: -21%[46.1 µM]; FMDV inh: -14%; Marburg entry inh: -3%[46.1 µM]; HCV inh: -4%; Cycloheximide cs: -4

Results for Cc1nnc2sc(SCC(=O)N3CCc4ccccc43)nn2c1=O ?
FMDV inh: -25%; HCV inh: -9%

Results for c1ccc(-c2noc(CN3CCc4sccc4C3)n2)cc1 ?
Shiga toxin inh: 50; FMDV inh: 24%; Marburg entry inh: -4%[46.1 µM]; HCV inh: inconclusive; Cycloheximide cs: 18*

Results for CC(C)C[C@H]1COC(c2ccc(Br)cc2)=N1 ?
Shiga toxin inh: active; Cycloheximide cs: 39*

What do the screens show for `CCOC(=O)c1oc2c(c1C)/C(=N/O)CCC2`?
Shiga toxin inh: 66*; LASV entry inh: inconclusive; FMDV inh: 32%; Marburg entry inh: 25%; HCV inh: 13%; Cycloheximide cs: 41*

How did Fc1ccccc1NC(=S)N1CCC(c2ccccc2)C1 (stereo not drawn) do in these assays?
Shiga toxin inh: 164*; LASV entry inh: inconclusive; FMDV inh: 22%; Marburg entry inh: 2%[46.1 µM]; HCV inh: -28%; Cycloheximide cs: 62*

How did O=c1nccc(N/N=C/c2cccc(O)c2)[nH]1 do in these assays?
Shiga toxin inh: 2; LASV entry inh: -20%; FMDV inh: 33%; Marburg entry inh: inconclusive; HCV inh: 16%; Cycloheximide cs: 26*

What do the screens show for `O=S1(=O)CCC(NC2CCCC2)C1` (stereo not drawn)?
Shiga toxin inh: -2; LASV entry inh: inconclusive; FMDV inh: -7%; Marburg entry inh: inconclusive; HCV inh: 6%; Cycloheximide cs: -2

What do the screens show for `Cc1cccc(-c2nc3cc(NC(=O)C4CCCO4)ccc3o2)c1` (stereo not drawn)?
Shiga toxin inh: active; LASV entry inh: 7.9µM*; FMDV inh: -44%; Marburg entry inh: 7.1µM*; HCV inh: -21%; Cycloheximide cs: 67*

What do the screens show for `CC1Cc2nc(SCC(=O)N3CCCc4ccccc43)n(C)c(=O)c2S1` (stereo not drawn)?
Shiga toxin inh: -3; FMDV inh: inconclusive; HCV inh: 11µM*; Cycloheximide cs: -3

How did COc1cccc(/C=C2\CCC(C3CCCC3)C2=O)c1OC (stereo not drawn) do in these assays?
Shiga toxin inh: 97*; LASV entry inh: 17%[46.1 µM]; FMDV inh: -27%; Marburg entry inh: inconclusive; HCV inh: 19%; Cycloheximide cs: 38*

Results for CCOc1ccccc1C1N=C(c2ccc(OC)cc2)CC(c2ccccc2O)N1 (stereo not drawn) ?
Shiga toxin inh: 114*; LASV entry inh: -19%; FMDV inh: 5%; Marburg entry inh: 13%; HCV inh: inconclusive; Cycloheximide cs: 46*

What do the screens show for `O=C(NCC1CCCO1)c1cccc(-n2cnnn2)c1` (stereo not drawn)?
Shiga toxin inh: -9; LASV entry inh: 4%; FMDV inh: -9%; Marburg entry inh: -6%[46.1 µM]; HCV inh: -1%; Cycloheximide cs: -3

Results for CC(NC(=O)C1CCN(C(=O)Nc2ccccc2)CC1)c1ccccc1Cl (stereo not drawn) ?
FMDV inh: -10%; HCV inh: 4%

How did Cc1ccc(-n2nc(C(=O)NN)c(C)c(C#N)c2=O)cc1Cl do in these assays?
Shiga toxin inh: -9; LASV entry inh: 22%[46.1 µM]; FMDV inh: -17%; Marburg entry inh: -19%[46.1 µM]; HCV inh: inconclusive; Cycloheximide cs: -9

Results for CCOc1ccccc1NC(=S)N1CCN(c2nc(-c3ccc(F)cc3)cs2)CC1 ?
Shiga toxin inh: 6; FMDV inh: -21%; HCV inh: inconclusive; Cycloheximide cs: 9

Results for N#C/C(=C(/O)c1cccc(F)c1)c1nc2ccccc2s1 ?
Shiga toxin inh: 8; FMDV inh: -3%; HCV inh: -14%; Cycloheximide cs: 12*

Results for O=C(C1CCN(S(=O)(=O)Cc2ccccc2)CC1)N1CCN(c2ccccc2)CC1 ?
LASV entry inh: -24%[46.1 µM]; FMDV inh: -29%; Marburg entry inh: inconclusive

What do the screens show for `COc1cccc(C(O)c2nc(-c3ccccc3OC)cs2)c1` (stereo not drawn)?
FMDV inh: -18%

How did O=C(CCCOc1ccccc1)Nc1ccc2c(c1)OCCO2 do in these assays?
Shiga toxin inh: 65; LASV entry inh: 1%; FMDV inh: 58%; Marburg entry inh: 37%; HCV inh: 11%; Cycloheximide cs: 48*
